# Experimental data taken from ChEMBL document CHEMBL4513216, “Probing the Open Global Health Chemical Diversity Library for Multistage-Active Starting Points for Next-Generation Antimalarials” (ACS Infect Dis, 2020).
# Screen size: about 65,000 compounds; about 2,100 (3.2%) showed an effect of 50% or more. The median lay at about -52%. What follows is part of a selection rich in strong results, with near analogues and random picks from the rest.
# System: Plasmodium falciparum
# Experiment: Screen against P. falciparum Asexual Blood Stage (ABS), at 5uM
# Assay type: functional, Dd2
# Conditions: tested at 5 uM
row,SMILES,INHIBITION [%]
1,Cn1ccnc1CN1CCN(CC2CC2)[C@@H]2CS(=O)(=O)C[C@@H]21,-222
2,Cc1cc(Cc2ccccc2F)cc(C2CCCNC2)n1 (stereo not drawn),64.8
3,OC1(CN2CCC(Oc3cccnc3)CC2)CNCCOC1 (stereo not drawn),-73.6
4,CC(C)(C)c1nc(CN2CCCN(Cc3cccs3)CC2)no1,30.6
5,Cc1ncc2c(n1)CN(CC(=O)Nc1ccc(Cl)cn1)CC2,6.47
6,Cc1noc(C)c1CN1CCN(c2ccnc(-c3ccccc3)n2)CC1,-33.7
7,CCOC(=O)c1ccccc1NC(=O)CN(C)Cc1ccccc1Cl,8.05
8,CC(=O)c1cccc(NCC(=O)NC(N)=O)c1,-105
9,c1nc(N2CCOCC2)ncc1-c1cncn1CCCN1CCCCC1,-102
10,O=C(c1cc(Cl)cc2cccnc12)N1CCN(CCO)CC1,30.3
11,Cc1cc(NCc2ccc(N3CCNC(=O)C3)cc2)nc(C)n1,-39.6
12,CCn1ncc2c1CCCC2NCc1cccc2c1OCCO2 (stereo not drawn),-36
13,COc1ccc2nnc(CCCC(=O)NCCc3ccccn3)n2n1,-138
14,CN(C)C(=O)COc1ccccc1CN1CCCC2(C1)CN(C)C(=O)O2 (stereo not drawn),-37.9
15,CCc1cnc(C)nc1NCCN1CCOCC1,-11.8
16,COCCN1CCC2(CC1)CC(NCc1cncn1C)c1ccccc12 (stereo not drawn),-18.1
17,O=C(COc1coc(CN2CCSCC2)cc1=O)c1ccccc1,-95.1
18,CC(C)NC(=O)[C@H]1C[C@@H]2[C@@H](C1)OCCN2Cc1cccs1,-20.5
19,CCN(CC)CC1CN(Cc2ccc(C)s2)Cc2nccn2C1 (stereo not drawn),66.7
20,Cn1cnc2c(N3CCCC3)nc(C3CCN(CC4CC4)CC3)cc21,68.8
21,CN(C)S(=O)(=O)N1CC[C@]2(O)CCN(Cc3cc(F)cc(F)c3)C[C@@H]2C1,-81.9
22,O=C(c1cccc2ncccc12)N1CCCC(n2ccnc2)C1 (stereo not drawn),-2.7
23,CCC1CN(CC(=O)NCCN2CCCC2)c2ccccc2S1 (stereo not drawn),63.8

row,SMILES,INHIBITION [%]
1,Cn1ccnc1CN1CCC2(CC1)CC(Oc1cccnc1)C2,-85.4
2,CCc1cc(N2CCC3(CCCNC3=O)C2)nc(N2CCOCC2)n1 (stereo not drawn),-56.1
3,Fc1cccc(OC2CCN(Cc3ncc[nH]3)CC2)c1,36.9
4,Cc1nnc2n1CCN(Cc1ncc(-c3ccc(F)cc3)o1)C2,8.55
5,Cc1nn(C)c2c(NCc3ccc(F)cc3)nc(C3CC3)nc12,40.3
6,CCN1CCN(C2CCN(Cc3ncc(C(C)(C)C)o3)CC2)C1=O,53.1
7,Cc1cnc2n(c1=O)CC(C(=O)NCc1ccccc1Cl)CS2 (stereo not drawn),-88.7
8,CC(C)N1CCC(CNC(=O)COc2ccc(F)cc2F)C1 (stereo not drawn),53.3
9,CN([C@@H]1CC[C@@H](N2CCCC2)[C@@H]1O)S(=O)(=O)c1ccccc1,51.6
10,CCNC(=O)C1CCN(c2cc(-c3ccccc3)nc3ccnn23)C1 (stereo not drawn),-26.4
11,Cn1cc(CN2C[C@@H]3COC[C@]3(COCC3CC3)C2)cn1,-11.4
12,CCN(C)c1cc(CNC(=O)CNC(=O)CC2CCCCC2)ccn1,-24.9
13,COc1ccc2c(c1)OCC(CNC1CCc3nc(C)nn3C1)=C2 (stereo not drawn),-98
14,O=C(Cc1ccsc1)N1C[C@H]2CCC[C@@]2(COCc2ccccn2)C1,-116
15,COCC(=O)N1CCC2(CCCN(Cc3cc(OC)ccc3F)C2)C1 (stereo not drawn),-70
16,CN(Cc1cccnc1)[C@@H]1CN(Cc2nccn2C)[C@@H]2CCCO[C@H]12,-13.9
17,Cc1ncccc1CNCC1CCN(CC(O)c2ccccc2)CC1 (stereo not drawn),31.4
18,Cc1cccc2c(CCNC(=O)NCC[S+](C)[O-])c[nH]c12 (stereo not drawn),-103
19,O=C(COCCOc1ccccc1)NC1CCN(c2ncccn2)CC1,-7.73
20,CCC(O)(CNCc1ncc[nH]1)c1ccc(Br)cc1 (stereo not drawn),67.5
21,Cc1nc(CNC(=O)Nc2ccc3c(c2)CCCN3C)sc1C,60.4
22,Cc1cc(N(Cc2ccccc2F)C2CC2)n2nc(C(F)(F)F)nc2n1,4
23,COc1cccc([C@H]2CN(CCCS(=O)(=O)N(C)C)C[C@@H]2N)c1,-56.8

row,SMILES,INHIBITION [%]
1,COc1ccc(F)c(CN2CCCC3(CCN(C(=O)CSC)C3)C2)c1 (stereo not drawn),-63.5
2,Cn1cc([C@@H]2CN(S(C)(=O)=O)C[C@H]2N)c2ccncc21,16.8
3,Cc1nn(-c2ccccc2)c(C)c1-c1ccnc(N2CCC(O)CC2)n1,-309
4,Cc1ccc2c(c1)CCC21CCN(C(=O)CN(C)C)CC1,50.7
5,O=C(c1cscn1)N1CCO[C@H]2[C@@H](Oc3ccccn3)CC[C@@H]21,-20.9
6,Cc1ccc(CNC(c2ccccc2)c2nccn2C)cc1 (stereo not drawn),-267
7,COc1ccc(NCC2(O)CCNCC2)cc1OC,-115
8,COCCN1C[C@@H]2[C@@H](OC)CCN(Cc3ccco3)[C@@H]2C1,-1.85
9,CC(=O)c1cc(CN2C[C@@H]3CC[C@H]2CN(S(=O)(=O)N(C)C)C3)cs1,-60.2
10,CC(C)NC(=O)C1CCC2(CCN(Cc3cnn(C)c3)CC2)CO1 (stereo not drawn),-63.9
11,O=C(CO)N1CCCC2(CCN(c3ccsc3)C2=O)C1 (stereo not drawn),-104
12,CCn1cc(-c2cc(-c3cc(CC(=O)O)cs3)nc(N)c2C#N)c(C)n1,-125
13,Fc1ccc(CN2CCCC2Cn2cncn2)c2ncccc12 (stereo not drawn),13.9
14,c1cnnc(N2CCCC2CNCc2cccs2)c1 (stereo not drawn),55.7
15,O=C(c1ccncc1F)N1Cc2nc(CN3CCCCC3)oc2C1,-21.6
16,CCc1c(C)nc2cc(C3CCN(Cc4ccc(F)cc4)C3)nn2c1O (stereo not drawn),14.3
17,Cn1ccnc1CN1CCC(F)(F)C2(CCN(c3cnccn3)C2)C1 (stereo not drawn),-1.72
18,Cc1ccsc1CNCCCOc1ccccn1,54.4
19,Clc1ccc(C(CNCc2ccncc2)n2cccn2)cc1 (stereo not drawn),-50.1
20,CC(C(=O)N1CCCN(Cc2ccc(C#N)cc2)CC1)n1ccnc1 (stereo not drawn),-20.3
21,Cc1noc(C)c1C(=O)N1CCCC(c2c(C)c(=O)nc3n2CCC3)C1 (stereo not drawn),-105
22,Cc1cc(C(=O)NCCc2nc3c(s2)CCCC3)n(C)n1,-90
23,Cc1cccc(-c2nccnc2C2CCCN(C)C2)c1 (stereo not drawn),-10.8

row,SMILES,INHIBITION [%]
1,O=C(CN1CCN(C(=O)c2cccc(-c3ccoc3)c2)CC1)C1CC1,-3.7
2,Cc1cc2c(N3CCC(N(C)CCc4cnn(C)c4)CC3)ncnc2s1,-30.9
3,CCN1CCOC(CNCc2ccccc2OCc2ccncc2)C1 (stereo not drawn),55.3
4,CNC(=O)C1(c2cnccn2)CCCN1C(=O)c1cccc(C)n1 (stereo not drawn),-80.1
5,COCc1nc(C(=O)N2CCCC2Cn2cc(C)cn2)cs1 (stereo not drawn),-179
6,CCc1nc(C2CCCN2CCS(=O)(=O)c2ccccc2)no1 (stereo not drawn),60
7,Cc1cccc(CN2CCC3(CCCN(Cc4cnn(C)c4)C3)C2)n1 (stereo not drawn),-21.5
8,CCc1cnc(C)nc1NCCN1CCCCCC1,44.7
9,CC(C)c1nc(CN2CCCC2CN2CCCC2)cs1 (stereo not drawn),68
10,N#Cc1cc(C#N)c(SCCC(=O)Nc2ccc(F)cc2)nc1N,13.7
11,CC(C)(C)c1nnnn1CC(=O)N(CCC#N)c1ccccc1,-55.4
12,CC(C)N(C)Cc1cnc2n1CCN(C(=O)Cc1ccccn1)C2,-6.41
13,CC(=O)N1CCN(C[C@H]2CC[C@@H](Cc3ccc4ncccc4c3)O2)CC1,-16.4
14,CC(C)(O)CCc1cccc(C(=O)NCc2cnn3cccnc23)c1,-126
15,CCC(CNC(=O)c1cncc(Br)c1)N1CCc2ccccc2C1 (stereo not drawn),66.9
16,NS(=O)(=O)c1ccc(NCc2ccccc2F)cc1C(F)(F)F,-6.73
17,Oc1cc(-c2ccsc2)nc(C2CCN(Cc3cccnc3)CC2)n1,-96.9
18,Cc1c(Cc2ccccc2)c(O)nc2nc(N3CCOCC3)nn12,-56.2
19,COCCN(Cc1cccs1)c1nc(CCN)nc2ccccc12,62.2
20,Cc1cccc(CN2C[C@@H]3CCCO[C@@H]3[C@H](Nc3ccccn3)C2)n1,55.6
21,COC(=O)c1ccc(CN(C)C(=O)c2cnsn2)cc1,-39.8
22,Cc1nc2ccccc2nc1CN1CCCC1c1c(C)nn(C)c1C (stereo not drawn),58.1
23,Cc1cc(NCCN2CCNC2=O)nc2cc3c(cc12)CCC3,-14.4

row,SMILES,INHIBITION [%]
1,Cc1noc(C)c1CN1CCc2ncnc(-c3ccncc3)c2CC1,-104
2,Cc1nc(C2CCCNC2)cc(N(C)CCc2cn[nH]c2)n1 (stereo not drawn),-151
3,CC(=O)N1CCc2nc(N3CCCC3)nc(C)c2C1,53.8
4,OC(CNc1nc(C2CCCC2)nc2c1CCNCC2)C(F)(F)F (stereo not drawn),64.6
5,CCN1CCN2CCCN(S(=O)(=O)c3ccc(C)cc3C)C2C1=O (stereo not drawn),64.3
6,CNc1nc(N2CCN(Cc3ccsc3)C(CCO)C2)nc2c1CCC2 (stereo not drawn),55.7
7,CCn1cnnc1CNC(=O)NC(C)c1ccccn1 (stereo not drawn),-68.5
8,O=C(NC1CC1)[C@@H]1CCO[C@@H]2CCN(Cc3ccsc3)C[C@H]21,-48.8
9,COCC(=O)N1CCC2(CC1)CN(c1ccsc1)C(=O)CO2,-11.6
10,N#Cc1ccnc(NCc2cc3n(n2)CCCN(C(=O)C2CCC2)C3)c1,-89.1
11,Cc1occc1C(=O)N1CCC2(CCN(Cc3ccccn3)C2=O)C1 (stereo not drawn),-30.7
12,Nc1ncc(-c2ccc(Cl)cc2)c(C2CCCNC2)n1 (stereo not drawn),48.9
13,O=C(CCN1CCCC1C1CCCCC1)N1CCc2sccc2C1 (stereo not drawn),59.9
14,O=C(NCC(c1cccs1)N1CCOCC1)c1ccc(F)cc1Cl (stereo not drawn),-46.5
15,Cc1nccn1CCC1CCCCN1Cc1ccncc1 (stereo not drawn),-88.5
16,O=C(CC1CC1)N1CC[C@H]2[C@@H]1CCC(=O)N2c1cccnc1,-27.5
17,COc1ccccc1N1CCC(CNS(=O)(=O)c2cccs2)C1 (stereo not drawn),7.44
18,Cc1noc(C)c1CN1C[C@@H](N(C)Cc2ccco2)[C@H]2OCCC[C@H]21,50.4
19,Cn1cnc2c1C(COCc1cccnc1)N(Cc1ccccc1)CC2 (stereo not drawn),23.7
20,CSC1=Nc2c(cnn2-c2ccccc2)C2=NCCCN12,9.95
21,COc1nc2ccn(CCNc3cc(C)ccn3)c(=O)c2cc1C#N,51.7
